Screening results as filed in PubChem.
Cdc42 wt – changes GTP binding to wildtype human Cdc42; GST-Cdc42 beads, Bodipy-GTP binding, flow cytometry; actives lie on both sides; percent activity (GTP binding), % at 10 µM; P60953; actives 0.2% (n = 190,000);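 active = percent activity GTP binding at least 20 points away from the 100% baseline, either down as inhibitor or up as activator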;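 also: median bead fluorescence of bound Bodipy-FL-GTP at 100 nM; 0% = excess unlabeled GTP control and 100% = no compound control; below 100% means less GTP binding so inhibitor and above means activator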
Target sequence (P60953 whole entry, looked up): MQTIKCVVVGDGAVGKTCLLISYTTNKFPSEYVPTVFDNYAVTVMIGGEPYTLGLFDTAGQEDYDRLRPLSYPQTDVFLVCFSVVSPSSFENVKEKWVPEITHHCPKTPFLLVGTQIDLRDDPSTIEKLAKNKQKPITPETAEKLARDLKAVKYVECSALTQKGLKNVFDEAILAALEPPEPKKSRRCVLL
Rac1 act GTP bind – alters GTP binding to activated mutant human Rac1; percent activity (GTP binding), % at 10 µM; P63000; actives 0.11% (n = 190,000); GST-Rac1 activated beads, fluorescent GTP binding, flow cytometry; actives lie on both sides; 100% means binding = to untreated wells; AID 764;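 active = GTP binding at least 20 percentage points away from the 100% baseline, in either direction, so actives lie on both sides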
HRas wt GTP bind – modulators of GTP binding to human HRas wildtype | GST-Ras wt beads, Bodipy-FL-GTP binding, flow cytometry; actives lie on both sides | GTP binding activity, % at 10 µM | actives 0.14% (n = 190,000);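 active = GTP binding activity at least 20% away from the 100% baseline, either lowered as inhibitor or raised as activator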;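 also: 0% = unlabeled GTP competition control and 100% = no-compound control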
Rab7 wt modul – alters GTP binding to wildtype dog Rab7; AID 758; actives 0.055% (n = 190,000); GTP binding activity (percent of control), % at 10 µM; GST-Rab7 beads, fluorescent GTP binding, flow cytometry; actives lie on both sides; untreated = 100%, excess cold GTP = 0%;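 active = fluorescent GTP binding to Rab7 beads changed by at least 20 points from the 100% baseline, either direction, mostly lower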;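 also: median green fluorescence of bound Bodipy-FL-GTP per Rab7 bead population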
Rac1 wt GTP bind – modulators of human Rac1 wildtype GTP binding; GST-Rac1 beads, fluorescent GTP binding, flow cytometry; actives lie on both sides; 0 = cold GTP competed, 100 = untreated; GTP binding activity (% of control), % at 10 µM; actives 0.27% (n = 190,000); AID 757;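 active = GTP binding activity at least 20 points away from the 100% control level, either lower or higher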
Rab2A wt mod – changes GTP binding to wildtype dog Rab2A, up or down; GST-Rab2 wt beads, Bodipy-GTP binding, flow cytometry; GTP binding activity, % at 10 µM; actives 0.19% (n = 190,000);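 active = GTP binding activity at least 20 points away from 100%, either lowered or raised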;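 also: 0% = beads with excess unlabeled GTP and 100% = no-compound control corrected for plate trend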
* = called active by the depositor; [ ] = dose if it differs, or a comment. Most compounds without a hit are left out; they make up all but 0.37% or so of the library.

SMILES | Cdc42 wt | Rac1 act GTP bind | HRas wt GTP bind | Rab7 wt modul | Rac1 wt GTP bind | Rab2A wt mod
CCC(C)NC(=O)c1c(N)n(CCCOC)c2nc3ccccc3nc12 (configuration not stated) | 99 | 98 | 99 | 99 | 99 | 99
CC(Oc1ccc(-c2ccccc2)cc1)C(=O)O (configuration not stated) | 161*[activator] | 130*[activator] | 137*[activator] | 126*[activator] | 157*[activator] | 141*[activator]
CC1(C)CC(n2[nH]c(=O)c3c2NC(=O)CSC3c2ccccc2)CCO1 (configuration not stated) | 94 | 96 | 97 | 96 | 102 | 75*
Cc1ccc(C2SCC(=O)Nc3c2c(=O)[nH]n3C2CCOC(C)(C)C2)cc1 (configuration not stated) | 102 | 98 | 100 | 101 | 102 | 101
[N-]=[N+]=NC1C[C@H](n2ccc(=O)[nH]c2=O)O[C@@H]1CO (some centres not stated) | 97 | 98 | 99 | 96 | 102 | 100
COc1ccc(-c2cc(=NCCCCCC(=O)O)c3cc(C)ccc3o2)cc1 | 69* | 88 | 73* | 93 | 71* | 70*
COCCCn1c(N)c(C(=O)Nc2sc3c(c2C(=O)OC)CCCC3)c2nc3ccccc3nc21 | 67* | 82 | 65* | 84 | 84 | 66*
O=c1[nH]c(=S)[nH]c(O)c1N=Nc1ccc2c(c1)OCO2 | 91 | 92 | 93 | 97 | 94 | 94
O=c1[nH]c(=S)[nH]c(O)c1N=Nc1cc2c(cc1[N+](=O)[O-])OCO2 | 79* | 79* | 82 | 85 | 83 | 81
Cc1cc(C)cc(N2C(=O)NC(=O)/C(=C\C=C\c3ccco3)C2=O)c1 | 78* | 84 | 85 | 88 | 78* | 83
COc1ccc(S(=O)(=O)N2CC3CC(C2)c2cccc(=O)n2C3)cc1 (configuration not stated) | 97 | 98 | 101 | 103 | 100 | 99
CCCCCCN=Cc1c(O)n(C)c(=O)n(C)c1=O | 102 | 98 | 101 | 99 | 101 | 100
